SMILES strings stand for the structures. Activity calls are given as the source filed them.

For eleven compounds, composite z-score and z-score results are on record in PubChem BioAssay.

Test [1] relates to PRMT1 (protein arginine N-methyltransferase 1). Kind of test: PRMT1 binders on small-molecule microarrays, primary screen, biochemical, small-molecule microarray, 635 nm fluorescence (AID 1088).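 Also: binding of Prmt1 protein to compounds spotted on small-molecule microarray slides.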 The following applies: small-molecule microarray binding, higher = more signal.
A short description of test [2]: yeast growth modulation, basal conditions, primary screen, YJM789 clinical isolate, OD600, 24 h (AID 1089).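 Also: growth of clinical yeast isolate S. cerevisiae YJM 789 seeded 1000 cells per well; test concentration not given here.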 The following applies: S. cerevisiae YJM789 growth, higher = more signal, called active from +8 up or from −8 down.
Test [3] can be described thus: fission yeast growth modulation, primary screen, strain 972, OD600, 24 h, no modulator (AID 1090).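 Also: basal condition with compound alone and no growth modifier present; test concentration not given here.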 The following applies: S. pombe 972 growth, higher = more signal, called active from +8 up or from −8 down.
The nature of test [4]: S. cerevisiae growth modulation with rapamycin, primary screen, strain BY4716, OD600, 96 h (AID 1091). Also: test concentration not given here. As to conditions: higher = more signal, called active from +8 up or from −8 down.
Test [5] concerns the target Torsin-1A-interacting protein 2 (Homo sapiens) (UniProt Q8NFQ8). Kind of test: LULL1 binders on small-molecule microarray, primary screen, cell lysate, human LULL1 lysate, 635/667 nm fluorescence (AID 1092).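 Also: probe is lysate of COS7 cells overexpressing human LULL1; score merges per-feature 667 nm fluorescence with signal-to-noise.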 The following applies: hLULL1 lysate binding, 635 nm fluorescence, higher = more signal.
Test [6] can be described thus: E. coli growth modulation, two-sided OD650, primary screen, E. coli filamentation project, strain DRC41, 24 h (AID 1093).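 Also: MC1000 strain lacking acrAB efflux and sulA so SOS filamentation is blocked; test concentration not given here.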 The following applies: OD650, 24 h, higher = more signal, called active from +8 up or from −8 down.
Test [7] in a line: small-molecule microarray binders of probe aLefty2, primary screen, biochemical, biotinylated probe, 635/667 nm fluorescence (AID 1094).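 Also: score merges spot fluorescence near 667 nm with spot signal-to-noise ratio.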 As to conditions: higher = more signal.
The test system of test [8] is Noggin (protein binding on small-molecule microarray). Kind of test: Noggin binders on small-molecule microarray, primary screen, biochemical, 635/667 nm fluorescence (AID 1095).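 Also: score merges 667 nm feature fluorescence with signal to noise over triplicate slides.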 The following applies: 635 nm fluorescence, higher = more signal.
The target in test [9] is Neurogenic locus notch homolog protein 3 (Homo sapiens) (UniProt Q9UM47). Kind of test: NOTCH3 binders on small-molecule microarray, primary screen, biochemical, 635/667 nm fluorescence (AID 1096). As to conditions: NOTCH3 binding, 635 nm fluorescence, higher = more signal.
Neurogenic locus notch homolog protein 3 (Homo sapiens), sequence (Q9UM47 whole entry, looked up): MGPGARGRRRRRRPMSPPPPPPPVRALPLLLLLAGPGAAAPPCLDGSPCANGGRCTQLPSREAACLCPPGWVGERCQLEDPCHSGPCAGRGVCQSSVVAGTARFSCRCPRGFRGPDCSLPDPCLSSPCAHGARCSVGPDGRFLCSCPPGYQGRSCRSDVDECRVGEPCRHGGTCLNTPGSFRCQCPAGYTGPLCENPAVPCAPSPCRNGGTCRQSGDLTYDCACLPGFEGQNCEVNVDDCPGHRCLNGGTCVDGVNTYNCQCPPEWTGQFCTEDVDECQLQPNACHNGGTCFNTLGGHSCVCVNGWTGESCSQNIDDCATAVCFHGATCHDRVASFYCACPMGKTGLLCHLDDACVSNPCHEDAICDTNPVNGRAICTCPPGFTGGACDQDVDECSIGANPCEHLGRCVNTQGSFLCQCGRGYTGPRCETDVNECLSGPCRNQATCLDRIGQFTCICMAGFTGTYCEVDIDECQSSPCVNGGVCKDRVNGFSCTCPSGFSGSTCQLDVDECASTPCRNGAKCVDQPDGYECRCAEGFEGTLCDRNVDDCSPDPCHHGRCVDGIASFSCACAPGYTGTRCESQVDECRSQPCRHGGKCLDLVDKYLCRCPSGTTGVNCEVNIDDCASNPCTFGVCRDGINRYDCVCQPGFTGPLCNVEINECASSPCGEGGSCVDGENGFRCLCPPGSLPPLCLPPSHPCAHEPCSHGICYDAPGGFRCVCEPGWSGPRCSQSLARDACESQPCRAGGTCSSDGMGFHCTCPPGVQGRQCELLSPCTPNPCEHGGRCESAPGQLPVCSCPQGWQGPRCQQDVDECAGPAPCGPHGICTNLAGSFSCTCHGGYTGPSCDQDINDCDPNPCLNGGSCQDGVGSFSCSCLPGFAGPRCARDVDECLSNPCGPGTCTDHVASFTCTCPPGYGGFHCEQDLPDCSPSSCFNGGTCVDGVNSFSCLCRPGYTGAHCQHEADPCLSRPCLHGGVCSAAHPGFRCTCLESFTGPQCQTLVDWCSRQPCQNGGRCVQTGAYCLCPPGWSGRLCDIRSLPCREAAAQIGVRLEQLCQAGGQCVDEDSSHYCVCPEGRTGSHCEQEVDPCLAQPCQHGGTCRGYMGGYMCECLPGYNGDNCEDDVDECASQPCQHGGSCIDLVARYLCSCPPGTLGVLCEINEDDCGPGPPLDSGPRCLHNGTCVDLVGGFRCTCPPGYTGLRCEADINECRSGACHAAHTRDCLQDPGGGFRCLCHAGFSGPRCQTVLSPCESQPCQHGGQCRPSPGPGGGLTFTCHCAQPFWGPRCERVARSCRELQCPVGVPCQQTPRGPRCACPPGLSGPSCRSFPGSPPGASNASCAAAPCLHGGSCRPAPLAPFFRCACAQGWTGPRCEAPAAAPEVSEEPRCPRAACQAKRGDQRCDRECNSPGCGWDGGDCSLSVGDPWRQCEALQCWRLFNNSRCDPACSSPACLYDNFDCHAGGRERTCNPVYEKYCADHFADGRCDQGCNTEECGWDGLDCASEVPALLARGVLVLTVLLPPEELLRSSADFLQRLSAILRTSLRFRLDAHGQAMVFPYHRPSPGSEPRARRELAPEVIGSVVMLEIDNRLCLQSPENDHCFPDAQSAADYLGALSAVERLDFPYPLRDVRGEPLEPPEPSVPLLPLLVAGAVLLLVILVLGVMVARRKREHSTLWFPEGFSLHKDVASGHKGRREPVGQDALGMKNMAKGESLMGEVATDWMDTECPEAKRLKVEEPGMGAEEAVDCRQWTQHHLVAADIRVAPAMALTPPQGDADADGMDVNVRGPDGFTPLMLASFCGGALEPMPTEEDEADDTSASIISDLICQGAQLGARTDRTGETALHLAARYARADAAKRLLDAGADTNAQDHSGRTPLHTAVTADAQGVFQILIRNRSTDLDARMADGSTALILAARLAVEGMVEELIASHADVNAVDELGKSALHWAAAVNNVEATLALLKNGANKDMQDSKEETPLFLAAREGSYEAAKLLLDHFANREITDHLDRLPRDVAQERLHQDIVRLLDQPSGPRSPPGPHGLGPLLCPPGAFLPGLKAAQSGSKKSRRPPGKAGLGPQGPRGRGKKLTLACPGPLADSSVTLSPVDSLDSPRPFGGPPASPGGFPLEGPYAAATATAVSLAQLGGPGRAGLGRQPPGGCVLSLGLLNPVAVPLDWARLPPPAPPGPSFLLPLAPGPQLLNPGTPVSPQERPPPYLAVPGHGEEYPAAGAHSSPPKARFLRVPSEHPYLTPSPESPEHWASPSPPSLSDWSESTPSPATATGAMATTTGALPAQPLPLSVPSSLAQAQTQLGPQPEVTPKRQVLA
The nature of test [10]: small-molecule microarray binders of probe aEGFR, primary screen, biochemical, biotinylated probe, 635/667 nm fluorescence (AID 1097).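 Also: probe is a biotinylated anti-EGFR antibody binding compounds printed on slides; score combines fluorescence near 667 nm and signal to noise of each spot.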 As to conditions: higher = more signal.

Torsin-1A-interacting protein 2 (Homo sapiens), sequence (Q8NFQ8 whole entry, looked up): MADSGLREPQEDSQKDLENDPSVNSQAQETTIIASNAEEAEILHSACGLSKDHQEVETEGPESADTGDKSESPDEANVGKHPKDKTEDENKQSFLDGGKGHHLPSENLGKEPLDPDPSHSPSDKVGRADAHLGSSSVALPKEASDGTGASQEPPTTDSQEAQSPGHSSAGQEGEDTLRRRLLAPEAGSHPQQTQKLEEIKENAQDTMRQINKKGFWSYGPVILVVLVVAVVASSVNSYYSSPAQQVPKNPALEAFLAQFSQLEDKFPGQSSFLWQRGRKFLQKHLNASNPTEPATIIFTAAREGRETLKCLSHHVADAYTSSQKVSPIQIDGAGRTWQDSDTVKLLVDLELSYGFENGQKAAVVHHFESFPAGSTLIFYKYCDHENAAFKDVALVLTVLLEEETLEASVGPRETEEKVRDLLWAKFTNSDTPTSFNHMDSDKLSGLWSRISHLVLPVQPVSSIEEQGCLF

Consider `COCCOC(=O)N1C(=O)[C@@]2(c3cc(C#CCC(C(=O)OC)C(=O)OC)ccc31)[C@H](c1ccc(OCCO)cc1)N1[C@H](c3ccccc3)[C@H](c3ccccc3)OC(=O)[C@H]1[C@@H]2C(=O)Nc1nc2ccccc2s1`, for which the composite z-score is 1.57 in test [1]; 0.828 in test [5]; -0.122 in test [7]; 0.994 in test [8]; 1.1 in test [9]; -0.04 in test [10]. Besides, the z-score is 2.28 (inactive) in test [2], 2.31 (inactive) in [3], 4.03 (inactive) in [4] and 2.5 (inactive) in test [6].
Turning to `C=CCNC(=O)[C@@H]1[C@H]2C(=O)O[C@H](c3ccccc3)[C@H](c3ccccc3)N2[C@H](c2ccc(O)cc2)[C@@]12C(=O)N(C(=O)OCCOC)c1ccc(C#CCCO)cc12`, the composite z-score in [1] came out at 1.41; in test [5], 2.57; in [7], 0.0278; in [8] it was 0.686; in test [9], 0.52; in test [10], 0.189. The z-score in test [2] is 0.434 (inactive); in test [3] it was 0.53 (inactive); in test [4], 1.17 (inactive); in test [6] it was -0.369 (inactive).
For `CCOC(=O)C1=CCC(c2ccco2)N(S(=O)(=O)c2ccc(C)cc2)C1` (stereo not given), the composite z-score in test [1] was determined as 1.08; in test [5], 2.62; in test [7], 0.18; in test [8], 0.637; in [9] it was 1.08; in test [10] it was 0.0357. Moreover, the z-score in [2] was -0.949 (inactive); in test [3], -0.0107 (inactive); in test [4], -0.013 (inactive); in [6] it was 0.322 (inactive).
In the case of `COc1cc2c(cc1O)C(c1cccs1)N(Cc1sc3ccccc3c1Cl)CC2` (stereo not given), the composite z-score in test [1] came out at 1.53; in test [5] it was 3.3; in [7] it was 0.105; in [8] it was 1.03; in [9] it was 1.03; in [10], 0.14. Also, the z-score in test [2] is -0.642 (inactive); in test [3] it was -1.93 (inactive); in [4], -1.63 (inactive); in test [6], -0.31 (inactive).
As for `C=CCNC(=O)[C@@H]1[C@H]2C(=O)O[C@H](c3ccccc3)[C@H](c3ccccc3)N2[C@H](c2ccc(OCCO)cc2)[C@@]12C(=O)N(C(=O)OCCOC)c1ccc(C#CCCO)cc12`, the composite z-score in test [1] was 1.55; in test [5], 1.85; in [7], -0.0861; in [8] it was 0.916; in test [9], 1.1; in [10], -0.0088. Besides, the z-score in [2] was -0.0915 (inactive); in test [3], 0.269 (inactive); in test [4], 4.08 (inactive); in test [6] it was 2.17 (inactive).
With `CC(=O)NCCCC[C@@H]1NC(=O)[C@@H]2C[C@H](C(=O)NCCCCCCN)[C@H](c3cccc(OCCO)c3)N2C1=O`, the composite z-score in test [1] was 0.858; in [5], 2.3; in test [7], -0.0554; in [8] it was 0.271; in test [9], -0.239; in [10], -0.175. Moreover, the z-score in [2] is 0.119 (inactive); in [3], -0.646 (inactive); in test [4], -0.831 (inactive); in test [6], -0.314 (inactive).
Consider `[N-]=[N+]=NCc1ccccc1C[C@]1(C(=O)N2CCOCC2)COC(c2ccc(OCCCO)cc2)=N1`, for which the composite z-score was 1.5 in test [1]; 2.39 in test [5]; 0.273 in test [7]; -0.296 in test [8]; 0.364 in test [9]; 0.0706 in [10]. Also, the z-score in test [2] was -0.486 (inactive); in [3], -5.38 (inactive); in test [4], 32.4 (active); in test [6] it was 3.3 (inactive).
Consider `[N-]=[N+]=Nc1ccccc1C[C@]1(C(=O)NCc2ccccc2)COC(c2ccc(OCCCO)cc2)=N1`, for which the composite z-score was 1.32 in test [1]; 3.33 in [5]; 0.0573 in [7]; 0.544 in test [8]; 1.08 in test [9]; -0.0669 in test [10]. The z-score in test [2] was 1.04 (inactive); in test [3] it was 0.184 (inactive); in test [4] it was 32.1 (active); in test [6] it was 1.04 (inactive).
`O=C1C2C=CC(C(O)C=Cc3ccc([N+](=O)[O-])cc3)N(Nc3ccccc3)C2C(=O)N1c1ccccc1` (stereo not given): the composite z-score in test [1] is 1.33; in test [5], 2.78; in test [7], 0.349; in test [8] it was 0.505; in test [9] it was 1.04; in [10] it was -0.0238. In addition, the z-score in test [2] was 0.431 (inactive); in [3] it was 0.102 (inactive); in [4], -0.19 (inactive); in test [6], -0.608 (inactive).
`O=C(NCCN1CCOCC1)[C@@H]1c2ccccc2C(=O)N(Cc2ccccc2)[C@H]1c1ccc(CO)cc1`: the composite z-score in test [1] is -0.845; in [5], 0.0893; in [7], -0.129; in [8] it was 0.278; in test [9], -0.036; in test [10] it was -0.204. Besides, the z-score in test [2] is -0.0009 (inactive); in test [3], 0.253 (inactive); in test [4], -0.412 (inactive); in test [6], 0.311 (inactive).
In the case of `C=CCN1C(=O)[C@]2(O[C@H](CCO)[C@@H]([Si](C)(C)c3ccc(OC)cc3)[C@@H]2C)c2cc(N3C(=O)COc4ccccc43)ccc21`, the composite z-score was 1.53 in test [1]; 1.29 in test [5]; -0.192 in [7]; 0.679 in [8]; 0.763 in [9]; -0.12 in test [10]. Moreover, the z-score in test [2] was 1.81 (inactive); in test [3], 0.0538 (inactive); in [4], 32.6 (active); in [6] it was 1.64 (inactive).
